Data on nine compounds can be found in PubChem BioAssay (NCI).

About 83,000 compounds went through this panel and 20% of them were active in at least one assay; those are over-represented in the sample as a whole.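 Step 1: grow cells in 96-well plates. Step 2: add test compound at a single concentration. Step 3: incubate 48 h. Step 4: record percent growth.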 Values without a mark were called inactive. Active and inactive are the calls of the source. The calls were made as follows: active = growth percent below 10; inactive = the rest.

The subject of this test is HCT-116 colon. In words: NCI-60 one-dose screen, 48 h (100 = growth as untreated, 0 = no growth, -100 = all killed). The conditions noted are these: 10 µM unless noted.
Regarding `CC(=C(c1ccc(OCCCN(C)C)cc1)c1ccc(OCCCN(C)C)cc1)c1ccc(Cl)cc1`, the growth is 64.6%.
Turning to `CCc1cc2c(cc1Cl)nc1c(=O)[nH]c(=O)nc-1n2CCOCC(C)(C)C`, the growth was 73.3%.
For `COc1ccc(/C=N/N=C(/c2ccccc2)c2ccc3nc(-c4ccc(Cl)cc4)[nH]c3c2)cc1`, the growth was 75.4%.
In the case of `Cc1[nH]c(C(=O)Nc2ccc(S(=O)(=O)N3CCCCC3)cc2OCCOCCOCCOCCOCCOCCOCCOCCOCCOc2cc(S(=O)(=O)N3CCCCC3)ccc2NC(=O)c2[nH]c(C)c3c2CCCCC3=O)c2c1C(=O)CCCC2` it was -32.3% (active).
In the case of `Cc1csc(/N=C(N)/N=C(\N)c2cccc(C#N)c2)n1` it was 49.7%; in that of `CC1(C)CC[C@]23CC[C@]4(C)[C@H](CC[C@@H]5[C@@]6(C)CC[C@H](NCO)C(C)(C)[C@@H]6CC[C@]54C)[C@H]2[C@H]1OC3`, -9.59% (active).
In the case of `NC1CC2(CCN(c3cnc(C(=O)Nc4cc(F)cc5cccnc45)cn3)CC2)C1` it was 38.5%; in that of `COc1ccc(-c2cc(-c3ccc(N4CCOCC4)cc3)n3c(n2)nc2ccccc23)cc1OC`, 96%.
`CN1CCC[C@]2(C)[C@H]3CC[C@@H]4[C@@H]5[C@H]6OC[C@@]5(CCC6(C)C)CC[C@@]4(C)[C@]3(C)CC[C@H]2C1(C)C`: the growth was 15.4%.
